{"source": "paper PMC4336329", "about": "(PLoS ONE, 2015)", "note": "Out of some 310,000 compounds screened, about 14,000 (4.5%) showed an effect of 50% or more. The effect is printed as a negative number. The sample as a whole holds a higher share of strong results than the screen did.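 Further: peak tail current of the secondary pulse compared with the same well before compound.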"}
{"target": "human ether-à-go-go-related gene (hERG) potassium channel (human, UniProt Q12809)", "sequence (Q12809 whole entry, looked up)": "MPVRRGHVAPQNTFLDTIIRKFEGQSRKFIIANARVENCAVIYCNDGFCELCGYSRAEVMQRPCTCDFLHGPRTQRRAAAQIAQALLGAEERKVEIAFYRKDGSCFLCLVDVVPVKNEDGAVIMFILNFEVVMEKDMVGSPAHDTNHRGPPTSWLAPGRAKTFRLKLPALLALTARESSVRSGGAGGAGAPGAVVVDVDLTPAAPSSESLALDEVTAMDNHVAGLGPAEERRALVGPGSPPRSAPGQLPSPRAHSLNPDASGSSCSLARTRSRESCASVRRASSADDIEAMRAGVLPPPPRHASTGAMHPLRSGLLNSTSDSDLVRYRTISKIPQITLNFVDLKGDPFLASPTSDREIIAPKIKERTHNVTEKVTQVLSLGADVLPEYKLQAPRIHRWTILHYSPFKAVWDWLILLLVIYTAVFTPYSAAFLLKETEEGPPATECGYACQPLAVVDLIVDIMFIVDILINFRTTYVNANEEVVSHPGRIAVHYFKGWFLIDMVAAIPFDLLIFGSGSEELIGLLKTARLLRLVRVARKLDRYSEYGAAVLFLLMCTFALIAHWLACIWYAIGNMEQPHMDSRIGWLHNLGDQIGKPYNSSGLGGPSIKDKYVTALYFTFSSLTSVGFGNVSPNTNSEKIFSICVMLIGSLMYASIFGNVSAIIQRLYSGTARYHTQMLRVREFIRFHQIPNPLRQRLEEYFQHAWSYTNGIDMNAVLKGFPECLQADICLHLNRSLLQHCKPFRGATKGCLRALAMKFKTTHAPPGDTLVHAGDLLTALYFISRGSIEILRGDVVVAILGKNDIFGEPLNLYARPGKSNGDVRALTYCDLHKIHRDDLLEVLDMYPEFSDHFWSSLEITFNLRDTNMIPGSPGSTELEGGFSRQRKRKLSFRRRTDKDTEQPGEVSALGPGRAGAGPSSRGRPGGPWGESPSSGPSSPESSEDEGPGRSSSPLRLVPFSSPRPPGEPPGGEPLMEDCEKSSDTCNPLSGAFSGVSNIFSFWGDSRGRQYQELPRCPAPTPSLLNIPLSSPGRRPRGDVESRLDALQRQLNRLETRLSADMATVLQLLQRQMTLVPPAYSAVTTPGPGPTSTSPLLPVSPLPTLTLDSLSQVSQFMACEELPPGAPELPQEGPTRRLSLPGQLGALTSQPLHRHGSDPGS", "test": "primary screen, population patch clamp on CHO cells stably expressing hERG; higher = less effect of the substance", "units": {"hERG current change (%, negative = inhibition) at 10uM": "%"}}
{"smiles": "CCOC(=O)C1(Cc2ccccc2C(F)(F)F)CCN(CC(O)CO)CC1", "note": "(stereo not drawn)", "hERG current change (%, negative = inhibition) at 10uM": -3.71}
{"smiles": "Cc1ccc(-n2nc3c(=O)n(C(C)C(=O)NCCC4=CCCCC4)nc(C)c3c2C)cc1", "note": "(stereo not drawn)", "hERG current change (%, negative = inhibition) at 10uM": -51.4}
{"smiles": "CCN(CC)CCN1c2ccccc2Sc2ccccc21.O=C(O)C(=O)O", "hERG current change (%, negative = inhibition) at 10uM": -41.3}
{"smiles": "COc1cccc(CCNCc2cccc(C(F)(F)F)c2)c1.O=C(O)C(=O)O", "hERG current change (%, negative = inhibition) at 10uM": -3.46}
{"smiles": "O=C(CCC(=O)N1CCOc2ccccc21)NCCCc1ccccc1", "hERG current change (%, negative = inhibition) at 10uM": -17.5}
{"smiles": "CCc1ccc(OCC(=O)N2CCN(CC(=O)Nc3ccccc3Cl)CC2)cc1", "hERG current change (%, negative = inhibition) at 10uM": -80.7}
{"smiles": "COc1ccc(S(=O)(=O)N2CCN(CCc3ccccc3)CC2)c(OC)c1", "hERG current change (%, negative = inhibition) at 10uM": -25.6}
{"smiles": "Cc1ccc(NC(=O)c2c3c(nc4ccccc24)CCC3)cc1", "hERG current change (%, negative = inhibition) at 10uM": 2.86}
{"smiles": "COc1cc(CN2CCN(CC3CC3)CC2CCO)cc(OC)c1", "note": "(stereo not drawn)", "hERG current change (%, negative = inhibition) at 10uM": 2.79}
{"smiles": "CCOC(=O)C1(Cc2ccccc2C(F)(F)F)CCN(C2CCN(C(C)C)CC2)CC1", "hERG current change (%, negative = inhibition) at 10uM": -36.6}
{"smiles": "O=C(Nc1ccccc1)c1c2c(nc3ccccc13)CCCC2", "hERG current change (%, negative = inhibition) at 10uM": -0.42}
{"smiles": "CCn1cc(C(=O)NCc2ccncc2)c(=O)c2cc(F)c(N3CCN(C(=O)c4ccco4)CC3)cc21", "hERG current change (%, negative = inhibition) at 10uM": -66.4}
{"smiles": "CC(NC(=O)COc1ccccc1)C(c1ccccc1)N1CCN(C)CC1", "note": "(stereo not drawn)", "hERG current change (%, negative = inhibition) at 10uM": -9.29}
{"smiles": "CCN(C(=O)c1ccnn1C)c1ccccc1", "hERG current change (%, negative = inhibition) at 10uM": 4.75}
{"smiles": "O=C(CSc1nnc(CNC(=O)c2cccs2)o1)NC1CCCCC1", "hERG current change (%, negative = inhibition) at 10uM": -24}
{"smiles": "Cc1ccc(S(=O)(=O)/C(C#N)=C/c2c(N3CC(C)OC(C)C3)nc3c(C)cccn3c2=O)cc1", "note": "(stereo not drawn)", "hERG current change (%, negative = inhibition) at 10uM": -28.1}
{"smiles": "COc1cccc(C(=O)N2CCN(C3CCC(c4ccccc4)CC3)CC2)c1OC.O=C(O)C(=O)O", "note": "(stereo not drawn)", "hERG current change (%, negative = inhibition) at 10uM": -10.1}
{"smiles": "CN(C)S(=O)(=O)c1cccc(NC(=O)c2cc3ccccc3o2)c1", "hERG current change (%, negative = inhibition) at 10uM": -13.7}
{"smiles": "CCCN1CCN(CCCNC(=O)c2ccc3nc(N4CCC(C)CC4)sc3c2)CC1", "hERG current change (%, negative = inhibition) at 10uM": -50.7}
{"smiles": "C=CCn1c(SCCC#N)nnc1-c1ccncc1", "hERG current change (%, negative = inhibition) at 10uM": -4.28}
{"smiles": "N#Cc1ccc(S(=O)(=O)NC2CCN(Cc3ccccc3)CC2)cc1", "hERG current change (%, negative = inhibition) at 10uM": -31.8}
{"smiles": "Cc1nn(-c2ccc(F)cc2)c(C)c1CN1CCN(Cc2ccccc2)C(CCO)C1", "note": "(stereo not drawn)", "hERG current change (%, negative = inhibition) at 10uM": -44.2}
{"smiles": "O=C(/C=C/c1ccc(S(=O)(=O)N2CCOCC2)cc1)N1CCN(c2ccc(F)cc2)CC1", "hERG current change (%, negative = inhibition) at 10uM": -25.6}
{"smiles": "COc1cccc(CN(C)CC(=O)NCc2ccc(F)cc2)c1OC", "hERG current change (%, negative = inhibition) at 10uM": 6.98}
{"smiles": "COC(=O)c1ccc(N2CCN(S(=O)(=O)c3ccc(Br)cc3)CC2)c([N+](=O)[O-])c1", "hERG current change (%, negative = inhibition) at 10uM": 10.6}
{"smiles": "CC(=O)Nc1ccc2c(c1)nc(CCN1CCC(C)CC1)n2C", "hERG current change (%, negative = inhibition) at 10uM": 8.83}
{"smiles": "O=C(CCl)Oc1ccc2occ(C(=O)c3cccs3)c2c1", "hERG current change (%, negative = inhibition) at 10uM": 0.872}
{"smiles": "COc1ccc(C(=O)NC2CC2)cc1OC1CCN(Cc2cnn(C)c2C)CC1", "hERG current change (%, negative = inhibition) at 10uM": -27.2}
{"smiles": "COc1ccc(OC)c(C2=Nn3c(nnc3-c3cc(C)[nH]n3)SC2)c1", "hERG current change (%, negative = inhibition) at 10uM": -19.7}
{"smiles": "Cn1c(=O)c2c(ncn2CC(COCc2ccc(Cl)cc2)OCc2ccc(Cl)cc2)n(C)c1=O", "note": "(stereo not drawn)", "hERG current change (%, negative = inhibition) at 10uM": -51.1}
{"smiles": "CN(CCCCCCCCC(=O)/C=N/O)Cc1ccccc1.Cl", "hERG current change (%, negative = inhibition) at 10uM": -58.4}
{"smiles": "CCOC(=O)N1CCC(n2c(SCC(=O)Nc3ccccc3OC)nc3ccccc3c2=O)CC1", "hERG current change (%, negative = inhibition) at 10uM": -66.4}
{"smiles": "O=C(CSc1nc(-c2ccccc2)nc2ccc(F)cc12)Nc1cccc(C(=O)O)c1", "hERG current change (%, negative = inhibition) at 10uM": 2.54}
{"smiles": "COc1ccccc1OCCn1c(C)c(C=O)c2ccccc21", "hERG current change (%, negative = inhibition) at 10uM": -2.11}
{"smiles": "Cc1c(C=O)c2ccccc2n1Cc1ccccc1", "hERG current change (%, negative = inhibition) at 10uM": -2.16}
{"smiles": "Cc1ccc(S(=O)(=O)NCc2ccc(N3CCN(C(=O)OC(C)(C)C)CC3)cc2)cc1", "hERG current change (%, negative = inhibition) at 10uM": 9.55}
{"smiles": "Cc1occc1-c1nnc(SCC(=O)NC2CCCC2)n1C", "hERG current change (%, negative = inhibition) at 10uM": 15.5}
{"smiles": "O=C(NCCCc1ccncc1)C1CCC(=O)N(CCc2cccc(F)c2)C1", "note": "(stereo not drawn)", "hERG current change (%, negative = inhibition) at 10uM": -51.8}
{"smiles": "CCOCCn1c(CN(Cc2ccccc2)Cc2ccccc2)nc2c1c(=O)n(C)c(=O)n2C", "hERG current change (%, negative = inhibition) at 10uM": -45.6}
{"smiles": "CN1CCN(S(=O)(=O)c2cc(C(F)(F)F)ccc2Cl)CC1.Cl", "hERG current change (%, negative = inhibition) at 10uM": 10.4}
{"smiles": "O=C(c1nc2ccccn2c1CN1CCC(Cc2ccccc2)CC1)N1CCCC1", "hERG current change (%, negative = inhibition) at 10uM": -70.7}
{"smiles": "CN(C)S(=O)(=O)c1cccc(NC(=O)COC(=O)c2cc(=O)c3ccccc3o2)c1", "hERG current change (%, negative = inhibition) at 10uM": 11.3}
{"smiles": "Cc1ccc(OCCCCNC2CCCCC2)c(C)c1.O=C(O)C(=O)O", "hERG current change (%, negative = inhibition) at 10uM": -42.8}
{"smiles": "COCc1ccc(CN2CCC(n3nccc3NC(=O)CCCc3ccccc3)CC2)o1", "hERG current change (%, negative = inhibition) at 10uM": 21.5}
{"smiles": "Cc1ccc(-n2nc(C)c3c2OC(N)=C(C#N)C3c2ccncc2)cc1", "note": "(stereo not drawn)", "hERG current change (%, negative = inhibition) at 10uM": 7.07}
{"smiles": "COc1ccc(C2=NN(C(=O)CN3CCCCC3)C(c3ccc(OC)cc3)C2)cc1", "note": "(stereo not drawn)", "hERG current change (%, negative = inhibition) at 10uM": -40.1}
{"smiles": "Br.N#Cc1ccc(CSC2=NCCN2)cc1", "hERG current change (%, negative = inhibition) at 10uM": -4.5}
{"smiles": "COc1ccc(-n2cnc3cc(C(=O)NCC4CCCO4)ccc32)cc1", "note": "(stereo not drawn)", "hERG current change (%, negative = inhibition) at 10uM": -17.9}
{"smiles": "COc1ccc(CCNC(=O)C2CC2)cc1", "hERG current change (%, negative = inhibition) at 10uM": 0.64}
{"smiles": "CSc1ccc(C(C(C(=O)c2cccs2)N2CCOCC2)N2CCOCC2)cc1", "note": "(stereo not drawn)", "hERG current change (%, negative = inhibition) at 10uM": -3.73}
{"smiles": "CC(=O)N(Cc1ccccc1)c1ccccc1C(=O)O", "hERG current change (%, negative = inhibition) at 10uM": 13.1}
{"smiles": "CCOC(=O)Cc1csc(NC(=O)c2cc(OC)cc(OC)c2)n1", "hERG current change (%, negative = inhibition) at 10uM": -10.6}
{"smiles": "CCNc1ccc(C(=O)O)cc1N", "hERG current change (%, negative = inhibition) at 10uM": 9.77}
{"smiles": "COc1ccccc1C1CCN(Cc2ccc(C)cc2)CC1", "hERG current change (%, negative = inhibition) at 10uM": -90}
{"smiles": "COc1cc(CCC(=O)N2CCN(c3ccccc3)CC2)cc(OC)c1OC", "hERG current change (%, negative = inhibition) at 10uM": -58.5}
{"smiles": "O=C(c1ccc(Cl)c(S(=O)(=O)N2CCCC2)c1)N1CCCCC1", "hERG current change (%, negative = inhibition) at 10uM": 3.08}
{"smiles": "C/C=C/c1ccc(OCCNCc2ccccc2)c(OC)c1.O=C(O)C(=O)O", "hERG current change (%, negative = inhibition) at 10uM": -39.8}
